This note sets out measurements from PubChem BioAssay AID1347417 (National Center for Advancing Translational Sciences (NCATS), 2020).

In all, about 120,000 compounds went through this assay and about 5,300 (4.4%) were called active. Not shown: some 22% with an inconclusive outcome. The full list was thinned out, with actives kept by preference. A number with no mark means an inactive call. Calls follow the shape of the dose curve; as a rule, active = well fitted inhibition curve with a large enough effect; inconclusive = small, poorly fitted or top-dose-only effect; inactive = no such curve, though single readings can be large or run the other way.
Potency is read from the fitted curve at half-maximal effect.

The nature of the assay: qHTS Primary assay for Inhibitors of Plasmodium falciparum Dd2 growth in vitro. Also: nearly all actives have a fitted effect of over 65% in size.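 As to activity, negative = inhibition: plate controls were DMSO vehicle for no effect and reference drug for full effect.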 Particulars: P. falciparum Dd2 growth, SYBR Green, 72 h; series mostly up to 28.9 µM; activity, negative = inhibition: at the top concentration. The essentials:
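Infected erythrocytes (Dd2, 0.3% parasitemia, 2.5% hematocrit final) are added to compound in RPMI-1640/Albumax II medium, grown 72 h at 37C in low oxygen, then lysed with saponin/Triton-X containing SYBR Green and read by fluorescence.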
In general terms: qHTS replaces the single test concentration by a dilution series.
For the molecule `O=C(CCc1cc(Cl)no1)N1CCCC(c2nc(C3CCOCC3)no2)C1` (centres undefined), the outcome was inactive.
With `Cc1ccc(CNC(=O)c2ccc3c(c2)N(C)C2CCCCN2C3=O)cc1C` (centres undefined), the “activity, negative = inhibition” value is -21.7%.
As for `O=C(c1ccc2cc[nH]c2n1)N1CCOCC1`, the “activity, negative = inhibition” value was 13.4% [at 44.1 µM].
Take `Cn1nc(-c2ccc(F)cc2)cc1[C@H]1CN2CC[C@H]1C[C@@H]2CNCc1ccccn1`: the Potency was 2.82 µM (active).
On to `CCn1ncc(N2CCCC(CC(=O)NCc3ccc(OC)cc3)C2)cc1=O` (centres undefined), for which the call was inactive.
For `CNC(=O)[C@@H]1CN(C(=O)c2ccc3ccccc3n2)C[C@H]1COC`, the “activity, negative = inhibition” value is 0.257%.
In the case of `CC(C)c1ccc(CNC(=O)c2noc(-c3ccc[nH]c3=O)n2)cc1`, the outcome was inactive.
Regarding `O=C(Cn1nc2n(c1=O)CCCC2)Nc1ccc(Cl)cc1`, the “activity, negative = inhibition” value was 36.3%.
For `CCc1cc(NCCS(=O)(=O)CC)n2nccc2n1`, the “activity, negative = inhibition” value is 13.8%.
Regarding `CCCn1c2ccccc2c2cnn(CC(=O)N(C)c3ccccc3CC)c(=O)c21`, the “activity, negative = inhibition” value is -15%.
`O=C(CCNc1c(-c2ccccc2)nc2cnccn12)N1CCC(N2CCCCC2)CC1`: the result was inactive.
Same read-out and setting: the same measure for `Cc1nn(-c2ccccc2)c(C)c1[C@@H]1C=C[C@@H](NC(=O)c2ccc3c(c2)OCO3)C1`: “inactive”.
`Cc1cccc(-c2nc3cnccn3c2NCCC(=O)N2CCCCCC2)c1`: the “activity, negative = inhibition” value is -0.961%.
For `COc1ccc(NC(=O)Cn2c(=O)n(-c3ccccc3)c(=O)c3c2cc(C)n3C)cc1`, the “activity, negative = inhibition” value was 64.6%.
With `Cc1ccc(-n2c(=O)c3cccnc3n2CC(=O)NCc2ccc(F)cc2)cc1C`, the “activity, negative = inhibition” value was -19.7%.
For `COc1ccc(-n2nc(C)c([C@H]3C=C[C@@H](OC(=O)Nc4cccc(F)c4)C3)c2C)cc1`, the Potency was 10 µM (active).
For `CCOC(=O)C1CCN(C(=O)CSc2c3c(nc4ccc(Cl)cc24)CCCC3)CC1`, the Potency was 14.1 µM (active).
In the case of `O=C(Nc1ccccc1)[C@H]1CN2CCC1C[C@@H]2Cn1cc(CO)nn1` (some centres undefined), the “outcome” value was “inactive [at 44.1 µM]”.
For `COCCn1nnnc1C1CC2(CCOCC2)C(=O)N1Cc1ccc(SC)cc1` (centres undefined), the “activity, negative = inhibition” value is 25.7%.
In the case of `C=C[C@H]1CN2CC[C@H]1C[C@@H]2CNCc1ccc(C(F)(F)F)cc1`, the Potency was 2.24 µM (active).
As for `N#Cc1cccc(NC(=O)NC[C@H]2C[C@@H]3CCN2C[C@@H]3CN2CCN(c3ncccn3)CC2)c1`, the result was inactive.
In the case of `CCn1c(CN2CCC(C)CC2)nc2cc(NC(=O)c3ccccc3[N+](=O)[O-])ccc21`, the Potency is 11.2 µM (active).
Take `Cc1cccc(C(=O)N2CCC(Oc3ccc(-c4noc(C(C)C)n4)cc3)C2)c1` (centres undefined): the “activity, negative = inhibition” value was 27.3% [at 5.79 µM].
Consider `COc1cccc(SCC(=O)NCc2cc3n(n2)CCNC3)c1`, for which the “activity, negative = inhibition” value is -6.36%.
`C[C@@]1(O)CCN(Cc2cc(=O)n3[nH]cnc3n2)C[C@@H]1O`: the “activity, negative = inhibition” value was 8.29%.
Same read-out and setting: the same measure for `N#Cc1cccc(CN2C[C@H](O)C[C@H]2c2nc(-c3ccccn3)no2)c1`: 9.29% [at 44.1 µM]; for `O=C(c1cc(F)ccc1F)N1CCCC(n2cc(-c3nc(C4CC4)no3)nn2)C1` (centres undefined): -18.1%.
For `Cc1cc(N2CCCC(Cn3cc(Cc4ccccc4)nn3)C2)nc(N)n1` (centres undefined), the Potency was 12.6 µM (active).
Turning to `Cc1ccc(-c2nnc(Nc3ccc(OCC(N)=O)cc3)c3ccccc23)cc1S(=O)(=O)NCC1CCCO1` (centres undefined), the Potency is 1.12 µM (active).
In the case of `COc1ccc(-c2cn3c(C)c(C(=O)Nc4cc(C)cc(C)c4)sc3n2)cc1`, the “activity, negative = inhibition” value was -22.2%.
On to `Cc1cc(=O)n(CC(=O)Nc2cccc([N+](=O)[O-])c2)c(-n2nc(C)cc2C)n1`, for which the “activity, negative = inhibition” value is 10.6%.
As to `O=C(Cn1cc(SCc2cccc(Cl)c2)c2ccccc21)N1CCCCC1`, the “activity, negative = inhibition” value is -16.6%.
`Cc1cc(Nc2cccc(C(F)(F)F)c2)nc2ccc(NC(=O)c3ccc(=O)[nH]c3)cc12`: the Potency was 3.98 µM (active).
On to `Cc1cc(NC(=O)c2ccc(Cn3ccn4nc5c(c4c3=O)CCCC5)cc2)ccc1F`, for which the call was inactive.
For `CC(C)(C)CC(=O)Nc1ccc2c(N3CCOCC3)ncnc2c1`, the call was inactive.
As to `COc1ccc(-c2cc([C@H]3CN4CC[C@H]3C[C@@H]4CNC(=O)c3ccccc3)n(C)n2)cc1OC`, the Potency was 11.2 µM (active).
As for `COc1cccc(NC(=O)c2c(OC)cc(=O)n3c2CCCC3)c1`, the “activity, negative = inhibition” value is 29.4%.
Still for that read-out and setting: the same measure for `COc1cccc(NC(=O)CN2C(=O)c3ccccc3Sc3ncccc32)c1`: -15.6%.
Turning to `O=C(CC1CCCN(c2cnn(CC3CC3)c(=O)c2)C1)NCc1cc(F)cc(F)c1` (centres undefined), the molecule was called inactive.
With `CC(C)c1nnsc1CN1CCn2nc(CCC(=O)N3CCCC3)cc2C1`, the “activity, negative = inhibition” value was -17%.
Same read-out and setting: the same measure for `CC(C)c1ccc(NC(=O)Cn2c3ncccc3c(=O)n2-c2ccccc2)cc1`: 2.68%.
As to `Cc1nn(-c2ccc(C(C)C)cc2)c(C)c1[C@@H]1C=C[C@@H](NC(=O)Nc2ccccc2)C1`, the Potency was 11.2 µM (active).
For `Cn1c(=O)c(=O)n(C)c2cc(NC(=O)c3ccccc3Br)ccc21`, the “activity, negative = inhibition” value was -8.31%.
On to `O=C(c1ccc(OC(F)(F)F)cc1)N1CCC(n2cc(-c3nc(C4CC4)no3)nn2)C1` (centres undefined), for which the “activity, negative = inhibition” value was -8.12%.
For the molecule `O=C(CC1=C2CCCCC2NC1=O)Nc1ccccc1F` (centres undefined), the “activity, negative = inhibition” value is -8.8%.
Turning to `N#Cc1nc(/C=C/c2ccc(F)cc2)oc1NCc1ccc(F)cc1`, the “activity, negative = inhibition” value was -2.83%.
Regarding `CCOc1ccc(NC(=O)CN2CCN(CC(=O)Nc3ccc(OC)cc3)CC2)cc1`, the “activity, negative = inhibition” value is -24.3%.
Turning to `Cc1ccc(C(=O)Nc2ccc3ncnc(N4CCCCC4)c3c2)s1`, the “activity, negative = inhibition” value is -18.8%.
The same measure, in the same setting: the same measure for `Cc1ccc(Nc2nc3ccccc3nc2-n2nc(C)cc2C)c(Cl)c1`: 34.1%; for `c1ccc2c(c1)CCN2C1CN(Cc2cccc3ccccc23)C1`: -22%; for `CN1C(=O)[C@@H]2C[C@@H](O)CN2C2(CN(Cc3cnc4ccccc4c3)C2)C1=O`: -5.31% [at 44.1 µM].
Still for that read-out and setting: the figure for `COc1ccccc1C(=O)NCc1ccnc2[nH]ccc12` is -1.5% [at 44.1 µM].
Take `COCCn1cc2c3c(cccc31)CN(C(=O)c1c(F)cccc1Cl)CC2`: the “activity, negative = inhibition” value was -15.4%.
`CCOc1ccccc1C(=O)N1CCC(Oc2ncccc2C(=O)N(C)C)C1` (centres undefined): the molecule was called inactive.
As for `CCCn1c2ccccc2c2cnn(CC(=O)NCCCOC(C)C)c(=O)c21`, the result was inactive.
As to `Cc1ccc(-c2nc(S(=O)(=O)c3ccc(C)cc3)c(N3CCCCCC3)o2)cc1`, the “activity, negative = inhibition” value was -8.72%.
Same read-out and setting: the same measure for `CN1CCCN(C(=O)c2ccccc2OC(F)(F)F)c2ccccc21`: -8.3%; for `O=C(NC1CCCc2c1[nH]c1ccc(F)cc21)c1n[nH]c2c1CCCC2` (centres undefined): -5.89%.
With `CCCN(CCC)CCCNC(=O)Cn1ncc2c3ccccc3n(Cc3ccccc3)c2c1=O`, the Potency was 5.01 µM (active).
With `C=CCNC(=O)C1N(C(C)C)C(=O)C12CCCCC2` (centres undefined), the outcome was inactive.
As for `COC(=O)c1c(NC(=O)c2ccccc2)c2cc(NC(C)C)cnc2n1CC1CCCO1` (centres undefined), the “activity, negative = inhibition” value is 4.39%.
With `COc1cccc(NC(=O)C(=O)NCC(c2ccc3c(c2)OCO3)N2CCN(C)CC2)c1` (centres undefined), the Potency was 7.94 µM (active).
For `CCN(CCCNC(=O)Cn1ncc2c3ccccc3n(C)c2c1=O)Cc1ccccc1`, the “activity, negative = inhibition” value is -10.1%.
With `O=C(C1CCN(c2nc(-c3ccccc3)nc3c2CCC3)CC1)N1CCC[C@H]1CO`, the Potency is 8.91 µM (active).
`Cc1ccc(CSc2oc(-c3cccs3)nc2S(=O)(=O)c2ccc(C)cc2)cc1`: the “activity, negative = inhibition” value is 8.49%.
`C[S+](=O)([O-])N1CC2ON=C(C(=O)N3CCCC3)C2C1` (centres undefined): the “activity, negative = inhibition” value was 10.8% [at 44.1 µM].
On the same count and under the same terms, the same measure for `COc1ccc(N2C(=O)C3(CCCCC3)C2C(=O)NCCc2ccncc2)cc1` (centres undefined): 9.99%.
Same read-out and setting: the figure for `COc1ccc(CCNC(=O)c2c3c(nc4ccccc24)C(=O)N(C2CCCCC2)C3)cc1OC` is 23.2%; for `O=C(N1CCCC1)N1CCCC(c2nnc3n2CCNC3)C1` (centres undefined) it is 10.1%.
On to `COC(=O)c1ccc(NC(=O)N2[C@H]3CC[C@@H]2c2cnc(-c4ccc(F)cc4)nc2C3)cc1`, for which the Potency was 7.08 µM (active).
As for `O=C(Nc1ccc2ncnc(N3CCCCC3)c2c1)c1ccc2c(c1)OCO2`, the outcome was inactive.
In the case of `CS(=O)(=O)N1CCCN(C(=O)Cc2cccc(F)c2)CCNC(=O)CC1c1ccccc1` (centres undefined), the “activity, negative = inhibition” value is -1.53%.
For `Cc1ccc2[nH]nc(C(=O)N3C[C@@H](C(=O)O)[C@H](c4ccc(F)cc4)C3)c2c1`, the “activity, negative = inhibition” value is -0.77%.
For `O=C(NCc1ccccc1)[C@@H]1C[C@@H](c2ccc(F)cc2)N([S+](=O)([O-])c2cccnc2)C1`, the “outcome” value is “inactive [at 44.1 µM]”.
On to `COc1ccc(CNC(=O)c2cccc3c2CCN3C(=O)c2ccc(F)cc2)cc1OC`, for which the molecule was classed as inactive.
Consider `CC(=O)N1CC2(CCN(Cc3cccnc3)C2)Cc2ccccc21` (centres undefined), for which the “activity, negative = inhibition” value was -11.2%.
The same measure, in the same setting: the figure for `CCOc1ccc(NC(=O)Cn2c(-c3ccc(F)cc3)nc(C)cc2=O)cc1` is -11.4%.
With `COc1cc(CNCc2ccc(C)c(F)c2F)ccc1OCC(O)CN1CCC(O)CC1` (centres undefined), the “activity, negative = inhibition” value is -45.4%.
On to `COCC(=O)NC[C@H]1CCN(Cc2cn(C)c3ccccc23)C[C@H]1N(C)C`, for which the outcome was inactive.
Take `CCN(CC)c1ccc(NC(=O)CN2CCN(CC(=O)Nc3ccc(Cl)cc3)CC2)cc1`: the Potency is 8.91 µM (active).
Turning to `COc1ccccc1C(=O)NCCn1cc(SCc2ccccc2Cl)c2ccccc21`, the Potency is 3.98 µM (active).
Consider `O=C(Cc1ccccc1)N1[C@H]2CC[C@@H]1c1cnc(-c3ccc(F)cc3)nc1C2`, for which the call was inactive.
Consider `COc1cc(C(=O)Nc2ccc(OCc3cc(=O)n4cc(C)sc4n3)cc2)cc(OC)c1OC`, for which the “activity, negative = inhibition” value is 14.6%.
With `COc1cc2c(cc1OCc1ccncc1)NC(=O)C21CCN(c2ncccn2)CC1`, the “outcome” value was “inactive [at 44.1 µM]”.
For the molecule `CCN1C(=O)CCN(C(=O)N(C)C)CC12CCOCC2`, the “activity, negative = inhibition” value was 30.6%.
Take `CCC1=Nc2cc(C(=O)NCCCOC(C)C)ccc2Sc2ccc(C)cc21`: the Potency is 12.6 µM (active).
`Cc1cc(OC2CN([S+](=O)([O-])c3ccccc3)C2)ccc1F`: the “activity, negative = inhibition” value was -9.59% [at 44.1 µM].
The same measure, in the same setting: the same measure for `COCCNC(=O)CCc1cc2ccc(C)cc2[nH]c1=O`: 16%; for `COCc1nc2nccc(-c3ccccc3)n2n1`: 11.9%.
Consider `CCc1nc2c(c(-c3ccc(Cl)cc3)n1)CN(CCC(C)C)CC2`, for which the Potency was 7.94 µM (active).
For the molecule `CCN(CC)C(=O)C(NC(=O)c1ccc(OC)cc1)C1CCN(C(=O)C(C)C)CC1` (centres undefined), the “activity, negative = inhibition” value was -18.8%.
The same measure, in the same setting: the figure for `Cc1nn(C)c(C)c1S(=O)(=O)N1CCC(c2noc(-c3ccccc3)n2)C1` (centres undefined) is 8.68% [at 5.79 µM]; for `CN(C)c1ccc(C(CNS(=O)(=O)c2cc(F)ccc2F)N2CCOCC2)cc1` (centres undefined) it is -17.8%.
As for `Cc1oc2ccn(Cc3ccccc3F)c(=O)c2c1C(=O)NCc1cccnc1`, the “activity, negative = inhibition” value is -14.6%.
